# Measurements published in PubChem BioAssay (Tox21).
# A number with no mark means an inactive call. Results filed as inconclusive are left out. A call without a number means that no potency is given here. Calls of active or inactive are those of the source. Unless noted, the call rests on the fitted dose curve.
# Assays:
# [1] = Nuclear factor erythroid 2-related factor 2/antioxidant responsive element (Nrf2/ARE) small molecule agonists: qHTS cell viability counter screen in human keratinocytes (AID 1919968; active means well fitted curve in the direction sought with a large enough effect in the repeat runs; an effect the other way counts as inactive or inconclusive; further: nearly all actives have a fitted effect of over 55% in size; further: potency means the concentration at half of the fitted maximal effect)
# Method in brief: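 Cells of the KeratinoSens line were plated at 1,500 per well and left for 5 h before compound transfer from DMSO stocks. After a 23 h incubation (37 C, 5% CO2), CellTiter-Fluor was added. Signal was taken as fluorescence intensity 1 h later.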
# [2] = Nuclear factor erythroid 2-related factor 2/antioxidant responsive element (Nrf2/ARE) small molecule agonists: luciferase reporter gene qHTS assay in human keratinocytes (AID 1919969); further: nearly all actives have a fitted effect of over 35% in size; further: potency means the concentration at half of the fitted maximal effect
# [3] = biological target: Gonadotropin-releasing hormone receptor (Homo sapiens) (UniProt P30968); assay: Human gonadotropin-releasing hormone receptor (GnRHR) small molecule agonists, calcium flux assay in GnRHR-HEK293 cells (AID 1920063); further: nearly all actives have a fitted effect of over 35% in size
# Method in brief: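 Compounds dissolved in DMSO are pin-transferred onto dye-loaded GnRHR-HEK293 cells, which were seeded 18 h before at 37 C/5% CO2. Calcium signal is read as fluorescence intensity at 1 s intervals for 3 min.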
# [4] = biological target: KiSS-1 receptor (Homo sapiens) (UniProt Q969F8); assay: Human kisspeptin (KISS1R) small molecule agonists, calcium flux assay in KISS1R-HEK293 cells (AID 1920064; active means well fitted curve in the direction sought with a large enough effect in the repeat runs; an effect the other way counts as inactive or inconclusive)
# Method in brief: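 Cell line: HEK293, stable human KISS1R. Dye loading 1 h at 37 C after 18 h culture. Read: kinetic fluorescence, 480/540 nm, 3 min at 1 s intervals.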
# [5] = G protein-coupled receptor (GPCR) small molecule agonists, calcium flux assay: HEK293 wild type cell line counter screen (AID 1920065)
# Method in brief: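 Tox21 10K compounds, 15 concentrations each in triplicate, pin-transferred in DMSO onto dye-loaded cells; kinetic read at 480/540 nm for 3 min, 1 s intervals.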
# [6] = p53 small molecule agonists, cell-based qHTS assay with human liver microsomes (AID 1963577)
# Method in brief: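 p53RE-bla reporter cells were pre-incubated 5 h at 37 C, then treated with compounds plus human liver microsomes (0.5 mg/mL final) and NADPH (0.5 mg/mL final) for 16 h at 37 C. Beta-lactamase activity was read by LiveBLAzer fluorescence after 2 h at room temperature.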
# [7] = p53 small molecule agonists, cell-based qHTS assay with rat liver microsomes (AID 1963578)
# Method in brief: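 p53RE-bla cells were exposed to compounds together with rat liver microsomes (0.5 mg/mL final) and NADPH (0.5 mg/mL final) for 16 h at 37 C, then read by LiveBLAzer beta-lactamase fluorescence after 2 h at room temperature.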
# [8] = p53 small molecule agonists, cell-based qHTS assay with human liver microsomes: qHTS cell viability counter screen (AID 1963579); further: nearly all actives have a fitted effect of over 45% in size
# Method in brief: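 p53RE-bla cells (4,000/well) were pre-incubated 5 h at 37 C, then given compounds in DMSO plus human liver microsomes (0.5 mg/mL final) and NADPH (0.5 mg/mL final) for 16 h at 37 C. Viability was read by CellTiter-Glo luminescence.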
# [9] = biological target: Beta-2 adrenergic receptor (Homo sapiens) (UniProt P07550); assay: Adrenergic beta2 receptor (ADRB2) small molecule antagonists, cell-based qHTS assay (AID 1963592); further: nearly all actives have a fitted effect of over 50% in size; further: potency means the concentration at half of the fitted maximal effect
# Method in brief: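 Assay format: CHO-ADRB2 cells, 18-20hr seeding at 37C/5% CO2, then compound plus 1nM isoproterenol agonist mix for 0.5hr RT. Homogeneous time-resolved fluorescence cAMP detection after 1hr, expressed as 665/615 nm ratio.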
# [10] = biological target: D(2) dopamine receptor (Homo sapiens) (UniProt P14416); assay: Dopamine D2 receptor (DRD2) small molecule agonists, cell-based qHTS assay (AID 1963594); further: nearly all actives have a fitted effect of over 35% in size
# Method in brief: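 HEK293 cells stably expressing human DRD2, pre-treated with PDE inhibitor Ro20-1724 (0.1 mM final) and compound 10 min at room temperature, then stimulated with NKH477 (200nM […]) for 30 min. cAMP read by HTRF (665/620 nm).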
# [11] = biological target: D(2) dopamine receptor (Homo sapiens) (UniProt P14416); assay: Dopamine D2 receptor (DRD2) small molecule antagonists, cell-based qHTS assay (AID 1963595; active means well fitted inhibition curve with a large enough effect in the signal ratio in the repeat runs, with a control signal flat; the % refers to the signal ratio; further: potency means the concentration at half of the fitted maximal effect)
# Method in brief: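 Stable D2 receptor HEK293 line, 24 h after seeding. Compound preincubated 10 min, then quinpirole (12 nM) with forskolin analogue NKH477 (200 nM), 30 min, room temperature. Detection by time-resolved FRET of cAMP.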
# [12] = p53 small molecule agonists, cell-based qHTS assay: qHTS cell viability counter screen (AID 1963581); further: nearly all actives have a fitted effect of over 45% in size
# Method in brief: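 ATP content measured by luminescence in HCT-116 p53RE-bla cells treated 16 h at 37 C, same wells as the reporter screen.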
# [13] = p53 small molecule agonists, cell-based qHTS assay (AID 1963582; active means well fitted activation curve with a large enough effect in the signal ratio in the repeat runs, not every such curve was filed as active; the % refers to the signal ratio)
# Method in brief: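 16 h compound exposure (37 C) of p53 response element–bla cells, preceded by 5 h recovery at 37 C/5% CO2; read-out via LiveBLAzer B/G FRET substrate, 2 h RT, fluorescence intensity.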
# [14] = biological target: 5-hydroxytryptamine receptor 2A (Homo sapiens) (UniProt P28223); assay: 5-hydroxytryptamine receptor 2A (HTR2A) small molecule antagonists, cell-based qHTS assay (AID 1963586); further: nearly all actives have a fitted effect of over 45% in size; further: potency means the concentration at half of the fitted maximal effect
# Method in brief: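 CHO cells stably expressing human HTR2A were plated for 18 h at 37 C, then loaded with calcium dye for 1 h. Compounds were preincubated 5 min at room temperature before DOI (4 nM solution) was added. Kinetic fluorescence was read for 3 min.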
# [15] = biological target: 5-hydroxytryptamine receptor 2A (Homo sapiens) (UniProt P28223); assay: 5-hydroxytryptamine receptor 2A (HTR2A) small molecule agonists, cell-based qHTS assay (AID 1963587); further: nearly all actives have a fitted effect of over 30% in size
# Method in brief: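 CHO cells stably expressing human HTR2A, plated 18 h, loaded with calcium dye 1 h at 37 C. Agonist mode: compounds added and intracellular calcium fluorescence recorded kinetically for 2 min at 1 sec intervals.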
# [16] = biological target: Muscarinic acetylcholine receptor M1 (Homo sapiens) (UniProt P11229); assay: Cholinergic receptor muscarinic 1 (CHRM1) small molecule antagonists, cell-based qHTS assay (AID 1963588); further: nearly all actives have a fitted effect of over 40% in size
# Method in brief: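 Compounds were tested at 15 concentrations in three independent runs. Dye-loaded CHRM1-CHO cells were exposed 5 min at room temperature before stimulation by acetylcholine added at 50nM. Intracellular calcium was read kinetically on FDSS for 3 min.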
# [17] = biological target: Muscarinic acetylcholine receptor M1 (Homo sapiens) (UniProt P11229); assay: Cholinergic receptor muscarinic 1 (CHRM1) small molecule agonists, cell-based qHTS assay (AID 1963589); further: nearly all actives have a fitted effect of over 35% in size
# Method in brief: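 Homogeneous fluorescence calcium flux, agonist mode. Human M1-expressing CHO cells; compound dosed at 15 concentrations, three independent runs; signal sampled every 1 sec.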
# [18] = cAMP Responsive Elements (CRE) small molecule agonists, cell-based qHTS assay (AID 1963590)
# Method in brief: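 HEK 293T cells stably bearing CRE-bla were plated at 2,000 cells per well and rested 18 h. Compounds, positive controls or DMSO were added for 3 h at 37 C. LiveBLAzer B/G substrate was then loaded for 2 h at room temperature.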
# [19] = cAMP Responsive Elements (CRE) small molecule antagonists, cell-based qHTS assay (AID 1963591; active means well fitted inhibition curve with a large enough effect in the signal ratio in the repeat runs, not every such curve was filed as active; the % refers to the signal ratio)
# Method in brief: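 First, CRE-bla HEK293T cells settled 18 h at 37 C. Next, compound and 0.25 uM final NKH477 were applied for 3 h. Last, LiveBLAzer B/G substrate was loaded for 2 h at room temperature.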
# [20] = biological target: Beta-2 adrenergic receptor (Homo sapiens) (UniProt P07550); assay: Adrenergic beta2 receptor (ADRB2) small molecule agonists, cell-based qHTS assay (AID 1963593);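 further: CHO cells stably overexpressing human ADRB2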
# Method in brief: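 CHO cells stably over-expressing ADRB2 were plated overnight at 37C, then dosed with compounds plus a stimulation mix containing 100uM IBMX and 25uM Ro-20-1724 for 0.5hr at room temperature. cAMP was measured by HTRF competition, 1hr.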
# Gonadotropin-releasing hormone receptor (Homo sapiens), sequence (P30968 whole entry, looked up): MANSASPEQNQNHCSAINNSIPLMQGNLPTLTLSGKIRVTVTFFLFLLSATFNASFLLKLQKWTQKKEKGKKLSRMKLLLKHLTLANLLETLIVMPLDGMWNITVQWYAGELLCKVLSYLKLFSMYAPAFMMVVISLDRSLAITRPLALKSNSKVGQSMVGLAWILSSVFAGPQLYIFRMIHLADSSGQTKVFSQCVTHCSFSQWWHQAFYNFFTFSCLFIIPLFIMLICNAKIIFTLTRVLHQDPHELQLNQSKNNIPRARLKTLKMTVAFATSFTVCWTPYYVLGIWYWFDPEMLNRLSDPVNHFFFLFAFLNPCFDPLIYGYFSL
# Beta-2 adrenergic receptor (Homo sapiens), sequence (P07550 whole entry, looked up): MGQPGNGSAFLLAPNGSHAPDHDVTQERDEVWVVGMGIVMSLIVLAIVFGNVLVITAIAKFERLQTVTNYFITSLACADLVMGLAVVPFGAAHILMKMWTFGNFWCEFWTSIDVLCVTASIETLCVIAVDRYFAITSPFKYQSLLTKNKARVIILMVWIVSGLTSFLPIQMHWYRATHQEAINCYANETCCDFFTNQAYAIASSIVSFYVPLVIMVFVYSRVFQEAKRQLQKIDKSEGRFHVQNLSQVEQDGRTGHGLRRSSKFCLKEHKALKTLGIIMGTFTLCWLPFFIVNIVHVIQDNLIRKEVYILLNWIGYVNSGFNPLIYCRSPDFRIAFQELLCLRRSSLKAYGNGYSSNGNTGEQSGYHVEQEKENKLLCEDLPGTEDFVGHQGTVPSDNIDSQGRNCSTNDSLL
# Muscarinic acetylcholine receptor M1 (Homo sapiens), sequence (P11229 whole entry, looked up): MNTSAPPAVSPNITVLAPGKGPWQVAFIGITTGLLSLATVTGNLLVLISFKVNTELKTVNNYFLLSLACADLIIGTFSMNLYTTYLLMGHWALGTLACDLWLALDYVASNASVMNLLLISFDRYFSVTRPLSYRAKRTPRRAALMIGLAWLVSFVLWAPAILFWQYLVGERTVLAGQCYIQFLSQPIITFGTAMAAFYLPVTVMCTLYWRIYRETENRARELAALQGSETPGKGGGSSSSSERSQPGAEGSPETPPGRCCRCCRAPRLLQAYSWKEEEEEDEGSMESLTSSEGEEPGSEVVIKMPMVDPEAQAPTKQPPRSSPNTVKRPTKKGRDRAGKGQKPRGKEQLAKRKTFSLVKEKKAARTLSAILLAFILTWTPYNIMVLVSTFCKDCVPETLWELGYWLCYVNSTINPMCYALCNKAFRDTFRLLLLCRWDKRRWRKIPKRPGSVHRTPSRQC
# KiSS-1 receptor (Homo sapiens), sequence (Q969F8 whole entry, looked up): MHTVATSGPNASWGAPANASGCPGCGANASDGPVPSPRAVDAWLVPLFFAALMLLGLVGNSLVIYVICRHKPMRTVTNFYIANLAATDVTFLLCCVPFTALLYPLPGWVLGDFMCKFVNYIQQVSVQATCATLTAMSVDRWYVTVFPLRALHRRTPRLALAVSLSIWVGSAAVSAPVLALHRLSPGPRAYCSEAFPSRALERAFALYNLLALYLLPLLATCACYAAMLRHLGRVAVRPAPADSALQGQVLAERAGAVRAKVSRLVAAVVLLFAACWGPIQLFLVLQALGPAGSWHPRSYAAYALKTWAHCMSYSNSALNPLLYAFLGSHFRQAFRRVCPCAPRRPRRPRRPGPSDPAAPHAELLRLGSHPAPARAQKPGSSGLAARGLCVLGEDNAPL
# D(2) dopamine receptor (Homo sapiens), sequence (P14416 whole entry, looked up): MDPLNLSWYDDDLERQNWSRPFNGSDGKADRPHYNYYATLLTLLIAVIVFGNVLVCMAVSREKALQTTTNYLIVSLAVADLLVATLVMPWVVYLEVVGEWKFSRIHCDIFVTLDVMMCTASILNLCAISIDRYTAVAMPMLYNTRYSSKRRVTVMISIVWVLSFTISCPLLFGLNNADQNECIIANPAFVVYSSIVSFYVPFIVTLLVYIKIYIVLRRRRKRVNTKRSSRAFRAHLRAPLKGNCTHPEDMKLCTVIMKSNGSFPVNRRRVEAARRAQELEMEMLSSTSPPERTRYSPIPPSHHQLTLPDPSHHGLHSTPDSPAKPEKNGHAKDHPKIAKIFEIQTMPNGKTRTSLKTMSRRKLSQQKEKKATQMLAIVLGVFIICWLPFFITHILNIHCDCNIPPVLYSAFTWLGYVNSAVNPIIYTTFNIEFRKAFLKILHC
# 5-hydroxytryptamine receptor 2A (Homo sapiens), sequence (P28223 whole entry, looked up): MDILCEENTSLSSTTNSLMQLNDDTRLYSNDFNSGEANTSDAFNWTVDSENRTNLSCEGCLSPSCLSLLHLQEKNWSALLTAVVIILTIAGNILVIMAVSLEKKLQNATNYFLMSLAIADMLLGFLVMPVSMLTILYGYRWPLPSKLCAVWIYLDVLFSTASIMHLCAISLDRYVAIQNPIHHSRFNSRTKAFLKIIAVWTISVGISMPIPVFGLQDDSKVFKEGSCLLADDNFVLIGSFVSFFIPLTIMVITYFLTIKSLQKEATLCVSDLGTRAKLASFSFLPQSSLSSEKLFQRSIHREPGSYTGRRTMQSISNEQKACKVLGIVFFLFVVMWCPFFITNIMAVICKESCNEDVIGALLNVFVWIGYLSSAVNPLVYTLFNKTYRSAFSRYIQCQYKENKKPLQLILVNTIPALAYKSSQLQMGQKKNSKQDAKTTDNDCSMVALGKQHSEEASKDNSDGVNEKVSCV
Structure (SMILES),Potency [1],Potency [2],Potency [3],outcome [4],outcome [5],Potency [6],Potency [7],Potency [8],Potency [9],Potency [10],Potency [11],Potency [12],Potency [13],Potency [14],Potency [15],Potency [16],Potency [17],Potency [18],Potency [19],Potency [20]
CCCCC1=NC2(CCCC2)C(=O)N1Cc1ccc(-c2ccccc2-c2nn[nH]n2)cc1,inactive,inactive,inactive,inactive,inactive,inactive,inactive,inactive,inactive,inactive,inactive,–,–,–,–,–,–,–,–,–
CC(CC(C)(C)C)CC(C)(C)CC(C)(C)C (centres undefined),inactive,inactive,inactive,inactive,inactive,inactive,inactive,inactive,inactive,inactive,inactive,inactive,inactive,inactive,inactive,inactive,inactive,inactive,inactive,–
Cc1cccc(Nc2ccncc2S(=O)(=O)NC(=O)NC(C)C)c1,inactive,inactive,inactive,inactive,inactive,inactive,inactive,inactive,inactive,inactive,inactive,–,–,–,–,–,–,inactive,inactive,inactive
S=C1NC=NC2N=CNC12 (centres undefined),inactive,inactive,inactive,inactive,inactive,inactive,inactive,inactive,inactive,inactive,inactive,–,–,inactive,inactive,inactive,–,inactive,–,–
CCN1CCCC1CNC(=O)c1cc(S(N)(=O)=O)ccc1OC (centres undefined),inactive,inactive,inactive,inactive,inactive,inactive,inactive,inactive,inactive,inactive,–,–,–,–,–,–,–,–,–,inactive
CC(=O)OC(C)=O,inactive,inactive,inactive,inactive,inactive,inactive,inactive,inactive,inactive,inactive,–,–,–,inactive,inactive,–,inactive,inactive,inactive,–
C[C@@H](CN1CC(=O)NC(=O)C1)N1CC(=O)NC(=O)C1,inactive,inactive,inactive,inactive,inactive,inactive,inactive,inactive,inactive,inactive,inactive,inactive,inactive,inactive,inactive,inactive,inactive,inactive,inactive,–
Nc1c2c(nc3ccccc13)CCCC2O (centres undefined),inactive,inactive,inactive,inactive,inactive,inactive,inactive,inactive,inactive,inactive,inactive,inactive,inactive,inactive,inactive,inactive,inactive,inactive,inactive,–
C=Cc1ccccc1,inactive,inactive,inactive,inactive,inactive,inactive,inactive,inactive,inactive,inactive,inactive,–,–,inactive,inactive,–,inactive,inactive,inactive,–
CCCCCCCCCCOS(=O)(=O)O,inactive,inactive,inactive,inactive,inactive,inactive,inactive,inactive,inactive,inactive,–,inactive,inactive,inactive,inactive,inactive,inactive,inactive,inactive,–
O=C(NS(=O)(=O)/C=C/c1ccccc1)c1ccc(F)cc1Cl,inactive,27.3 µM (active),inactive,inactive,inactive,inactive,inactive,inactive,inactive,inactive,inactive,–,–,inactive,inactive,inactive,–,inactive,–,inactive
O[C@@H](CNC[C@H](O)[C@H]1CCc2cc(F)ccc2O1)[C@@H]1CCc2cc(F)ccc2O1,23.7 µM (active),inactive,inactive,inactive,inactive,inactive,inactive,inactive,0.15 µM (active),inactive,–,–,–,18.3 µM (active),–,–,–,inactive,inactive,–
Nc1ccn([C@@H]2O[C@H](CO)[C@@H](O)C2(F)F)c(=O)n1,inactive,inactive,inactive,inactive,inactive,inactive,inactive,inactive,–,–,inactive,–,–,–,–,–,–,inactive,–,–
CCCCCN(CCCCC)C(=O)C(CCC(=O)O)NC(=O)c1ccc(Cl)c(Cl)c1 (centres undefined),inactive,inactive,inactive,inactive,inactive,inactive,inactive,inactive,inactive,inactive,inactive,–,–,–,inactive,inactive,inactive,–,inactive,–
CCCCCCC(CO)CCCC (centres undefined),inactive,inactive,inactive,inactive,inactive,inactive,inactive,inactive,inactive,inactive,inactive,inactive,inactive,inactive,inactive,inactive,inactive,inactive,inactive,inactive
Cc1cc(Br)ccc1NC(=O)CCl,30.6 µM (active),13.7 µM (active),inactive,inactive,inactive,inactive,inactive,inactive,inactive,inactive,inactive,–,–,inactive,inactive,inactive,–,–,–,inactive
O=C1CC2(CCCC2)CC(=O)N1CCNCC1COc2ccccc2O1 (centres undefined),inactive,inactive,inactive,inactive,inactive,inactive,inactive,inactive,inactive,–,0.75 µM (active),–,–,–,–,inactive,inactive,–,–,inactive
